This note sets out measurements from PubChem BioAssay (NCATS).

Experiment [1] concerns the target Cytochrome P450 2C9 (Homo sapiens) (UniProt P11712). In words: Cytochrome P450 family 2 subfamily C member 9 (CYP2C9) small molecule antagonists: luciferase biochemical (cell-free) qHTS assay (AID 1645842; active = well fitted curve in the direction sought with a large enough effect in the repeat runs; an effect the other way counts as inactive or inconclusive; also: potency is read from the fitted curve at half-maximal effect; nearly all actives have a fitted effect of over 55% in size). As to conditions: P450-Glo CYP2C9 enzyme assay, luciferin luminescence; series mostly up to 57.4 µM. Summed up: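 Luminescence, after 20 min with luciferin detection reagent, reflected CYP2C9 turnover during a 1 h NADPH-driven reaction at 37C. Enzyme-substrate mix contained 0.4% bovine serum albumin and was preincubated with compound 10 min at room temperature.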
For orientation: Quantitative high-throughput screening tests each substance at several concentrations.

For experiment [2], the target named is N-terminal Xaa-Pro-Lys N-methyltransferase 1 (Homo sapiens) (UniProt Q9BV86). In words: Confirmatory qHTS for Inhibitors of N-terminal methyltransferase 1 (NTMT1): MTaseGlo Assay (AID 1645874). Also: potency is read from the fitted curve at half-maximal effect; nearly all actives have a fitted effect of over 65% in size. As to conditions: NTMT1 enzyme, MTase-Glo SAH luminescence; series mostly up to 100 µM. Summed up:
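Luminescent MTase-Glo read-out of SAH. 125 nM NTMT1, 100 uM SAM, 1 uM SPKRIA substrate, 30 min RT reaction after 15 min compound preincubation. Normalized to no-enzyme and DMSO controls; Hill fit.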

Experiment [3] is described as follows: Primary qHTS for inhibitors of nuclear receptor binding SET domain protein 2 (NSD2) in an isogenic RCH-ACV NSD2 p.E1099K mutant (9B) (AID 1645876). Also: nearly all actives have a fitted effect of over 70% in size. Also: potency is read from the fitted curve at half-maximal effect. As to conditions: RCH-ACV NSD2 E1099K (9B) viability, CellTiter-Glo, 72 h; series mostly up to 44.9 µM.
The target in experiment [4] is Cytochrome P450 2D6 (Homo sapiens) (UniProt P10635). The experiment can be described thus: Cytochrome P450 family 2 subfamily D member 6 (CYP2D6) small molecule antagonists: luciferase biochemical (cell-free) qHTS assay (AID 1645840; active = well fitted curve in the direction sought with a large enough effect in the repeat runs; an effect the other way counts as inactive or inconclusive; also: nearly all actives have a fitted effect of over 55% in size; also: potency is read from the fitted curve at half-maximal effect). As to conditions: P450-Glo CYP2D6 enzyme, luciferin luminescence, 1 h; series mostly up to 57.4 µM. The procedure, abridged: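 P450-Glo luminescent screen: recombinant CYP2D6 enzyme–proluciferin substrate mix preincubated with compound 10 min at room temperature, then NADPH regeneration added for 1 h at room temperature. Detection reagent added for 20 min; luciferin light read as relative luminescence units.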

Experiment [5] has as its target Cytochrome P450 3A4 (Homo sapiens) (UniProt P08684). The experiment can be described thus: Cytochrome P450 family 3 subfamily A member 4 (CYP3A4) small molecule antagonists: luciferase qHTS assay (AID 1645841; active = well fitted curve in the direction sought with a large enough effect in the repeat runs; an effect the other way counts as inactive or inconclusive; also: nearly all actives have a fitted effect of over 45% in size). As to conditions: P450-Glo CYP3A4 enzyme assay, luciferin luminescence; series mostly up to 57.4 µM. The procedure, abridged: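 P450-Glo CYP3A4 enzyme with proluciferin substrate was preincubated with DMSO-dissolved compounds for 10 min at room temperature. NADPH regeneration solution started a 1 h reaction. Detection reagent stopped it, and luminescence was read after 20 min.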

The nature of experiment [6]: Primary qHTS for inhibitors of nuclear receptor binding SET domain protein 2 (NSD2) in an RCH-ACV wild type WT cells (2C) (AID 1645877). Also: nearly all actives have a fitted effect of over 70% in size. Also: potency is read from the fitted curve at half-maximal effect. As to conditions: RCH-ACV (leukaemia line) NSD2 WT (2C) viability, CellTiter-Glo, 72 h; series mostly up to 44.9 µM.
Experiment [7] concerns the target Rap guanine nucleotide exchange factor 3 (Homo sapiens) (UniProt O95398). The experiment can be described thus: Confirmatory qHTS for antagonist of cAMP-regulated guanine nucleotide exchange factor 3 (EPAC1) (AID 1645880). Also: nearly all actives have a fitted effect of over 55% in size. The settings on record: EPAC1 Rap1B-BODIPY-GDP exchange, fluorescence; series mostly up to 115 µM. Summed up: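 Nucleotide exchange uses 100 nM EPAC1, 250 nM RAP1B-BODIPY-GDP and 50 uM GDP, with compounds in a concentration-titration series. After 5 min at room temperature, fluorescence (480 nm ex/540 nm em) is read every 5 min for 30 min. Data are normalized to control ATA and DMSO.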

Experiment [8] shares this target. The experiment can be described thus: Confirmatory qHTS for agonist of cAMP-regulated guanine nucleotide exchange factor 3 (EPAC1) (AID 1645881).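 Also: EPAC1 catalysed release of BODIPY-GDP from Rap1B seen as fluorescence loss; nearly all actives have a fitted effect of over 75% in size.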 As to conditions: EPAC1 Rap1B BODIPY-GDP exchange fluorescence, 100% = cAMP control response; series mostly up to 154 µM.

Molecules are shown by their SMILES. Several values for one entry are separate records, joined by “and”; a condition that tells them apart may be missing. Identical values can stand only once. Inconclusive results are not listed. A structure can be active in one record and inactive in another. Activity calls are given as the source filed them. Unless noted, calls follow the shape of the dose curve; as a rule, active = well fitted curve in the direction sought with a large enough effect; inconclusive = small, poorly fitted or top-dose-only effect, or another doubt; inactive = no such curve, though single readings can be large; an effect the other way counts as inactive or inconclusive.

Sequence of Cytochrome P450 2C9 (Homo sapiens) (P11712 whole entry, looked up): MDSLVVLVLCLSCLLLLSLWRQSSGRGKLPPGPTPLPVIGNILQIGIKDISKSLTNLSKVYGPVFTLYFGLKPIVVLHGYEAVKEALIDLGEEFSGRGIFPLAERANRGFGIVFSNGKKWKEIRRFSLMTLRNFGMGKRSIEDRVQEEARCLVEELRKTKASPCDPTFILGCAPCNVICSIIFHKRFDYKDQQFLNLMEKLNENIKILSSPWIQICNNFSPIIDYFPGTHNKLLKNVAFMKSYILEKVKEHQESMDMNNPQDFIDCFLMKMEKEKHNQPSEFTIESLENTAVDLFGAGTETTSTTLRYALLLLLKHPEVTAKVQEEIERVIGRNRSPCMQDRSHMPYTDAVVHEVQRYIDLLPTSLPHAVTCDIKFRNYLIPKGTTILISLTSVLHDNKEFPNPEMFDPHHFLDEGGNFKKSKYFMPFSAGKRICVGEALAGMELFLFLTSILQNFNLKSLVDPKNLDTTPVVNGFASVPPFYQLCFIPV
Sequence of Cytochrome P450 2D6 (Homo sapiens) (P10635 whole entry, looked up): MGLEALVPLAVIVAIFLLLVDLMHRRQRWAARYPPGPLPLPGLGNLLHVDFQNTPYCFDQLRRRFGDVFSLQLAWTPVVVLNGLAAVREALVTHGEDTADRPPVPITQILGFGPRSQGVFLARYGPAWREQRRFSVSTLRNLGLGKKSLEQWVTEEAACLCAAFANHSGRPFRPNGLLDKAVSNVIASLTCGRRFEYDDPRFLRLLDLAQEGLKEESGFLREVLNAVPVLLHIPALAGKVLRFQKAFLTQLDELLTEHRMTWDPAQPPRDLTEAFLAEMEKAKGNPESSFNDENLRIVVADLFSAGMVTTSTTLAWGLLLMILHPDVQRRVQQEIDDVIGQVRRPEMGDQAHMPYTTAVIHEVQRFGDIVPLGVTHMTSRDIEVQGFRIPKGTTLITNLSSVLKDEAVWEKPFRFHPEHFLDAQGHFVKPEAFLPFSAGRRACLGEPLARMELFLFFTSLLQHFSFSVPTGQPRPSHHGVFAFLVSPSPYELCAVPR
Sequence of Rap guanine nucleotide exchange factor 3 (Homo sapiens) (O95398 whole entry, looked up): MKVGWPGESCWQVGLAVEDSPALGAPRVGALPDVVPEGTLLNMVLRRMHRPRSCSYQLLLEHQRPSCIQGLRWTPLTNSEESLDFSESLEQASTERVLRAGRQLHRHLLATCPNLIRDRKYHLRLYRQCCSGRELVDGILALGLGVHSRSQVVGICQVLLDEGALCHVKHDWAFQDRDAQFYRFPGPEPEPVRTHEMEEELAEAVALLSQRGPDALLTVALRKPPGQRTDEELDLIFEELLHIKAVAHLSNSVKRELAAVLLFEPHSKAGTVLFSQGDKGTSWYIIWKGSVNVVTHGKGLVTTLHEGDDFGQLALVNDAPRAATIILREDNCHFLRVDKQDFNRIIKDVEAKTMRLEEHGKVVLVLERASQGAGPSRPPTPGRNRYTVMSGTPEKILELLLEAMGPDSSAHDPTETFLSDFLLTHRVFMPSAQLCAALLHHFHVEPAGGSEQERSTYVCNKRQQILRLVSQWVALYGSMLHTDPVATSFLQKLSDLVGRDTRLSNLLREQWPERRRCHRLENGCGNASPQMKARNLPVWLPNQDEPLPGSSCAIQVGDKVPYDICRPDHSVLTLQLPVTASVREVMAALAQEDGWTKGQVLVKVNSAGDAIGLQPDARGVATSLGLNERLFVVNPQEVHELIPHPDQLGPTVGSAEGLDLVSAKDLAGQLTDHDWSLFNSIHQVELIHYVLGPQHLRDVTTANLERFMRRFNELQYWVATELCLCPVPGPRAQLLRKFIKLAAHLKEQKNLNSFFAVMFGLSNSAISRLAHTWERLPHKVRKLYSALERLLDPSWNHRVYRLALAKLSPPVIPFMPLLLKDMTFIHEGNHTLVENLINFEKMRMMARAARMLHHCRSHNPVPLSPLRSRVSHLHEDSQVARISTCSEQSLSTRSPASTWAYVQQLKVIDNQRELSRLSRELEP
Sequence of N-terminal Xaa-Pro-Lys N-methyltransferase 1 (Homo sapiens) (Q9BV86 whole entry, looked up): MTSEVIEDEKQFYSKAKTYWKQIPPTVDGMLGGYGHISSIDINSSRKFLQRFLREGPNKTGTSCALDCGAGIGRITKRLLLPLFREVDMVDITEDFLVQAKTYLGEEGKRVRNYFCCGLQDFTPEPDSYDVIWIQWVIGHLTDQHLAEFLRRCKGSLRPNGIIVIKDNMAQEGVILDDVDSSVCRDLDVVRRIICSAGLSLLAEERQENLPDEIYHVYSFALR
Sequence of Cytochrome P450 3A4 (Homo sapiens) (P08684 whole entry, looked up): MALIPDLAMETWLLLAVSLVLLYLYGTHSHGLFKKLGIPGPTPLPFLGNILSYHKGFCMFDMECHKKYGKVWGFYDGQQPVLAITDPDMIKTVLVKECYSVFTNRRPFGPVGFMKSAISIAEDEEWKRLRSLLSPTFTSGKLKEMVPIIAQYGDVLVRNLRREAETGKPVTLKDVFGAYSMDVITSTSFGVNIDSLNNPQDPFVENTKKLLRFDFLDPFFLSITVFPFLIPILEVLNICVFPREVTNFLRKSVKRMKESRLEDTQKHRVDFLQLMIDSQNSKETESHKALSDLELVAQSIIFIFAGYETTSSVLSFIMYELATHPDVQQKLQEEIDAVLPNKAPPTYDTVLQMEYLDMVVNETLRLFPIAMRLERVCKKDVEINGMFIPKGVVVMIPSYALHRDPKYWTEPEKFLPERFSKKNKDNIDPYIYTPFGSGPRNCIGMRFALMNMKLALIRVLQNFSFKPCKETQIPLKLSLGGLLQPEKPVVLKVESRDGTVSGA

Turning to `COc1cc2c(cc1OC)CN(CCc1ccc(NC(=O)c3cccc4c(=O)c5cccc(OC)c5[nH]c34)cc1)CC2`, the Potency was 3.01 µM (active) in experiment [1] and 35.5 µM (active) in experiment [2]. Moreover, the Potency result in experiment [3] was “inactive”.
In the case of `O=C(Nc1cccnc1)N1CCC(Cc2cccc(Oc3ccc(C(F)(F)F)cn3)c2)CC1`, the Potency in experiment [4] is 4.25 µM (active); in experiment [1], 10.7 µM (active); in experiment [3], 6.49 µM (active) and 7.42 µM (active).
For the compound `Cc1ccc(-n2nc(C(C)(C)C)cc2NC(=O)Nc2ccc(OCCN3CCOCC3)c3ccccc23)cc1`, the Potency was 4.9 µM (active) in experiment [4]; 9.77 µM (active) in experiment [1]; 23.7 µM (active) and inactive in experiment [3].
With `COc1ccccc1-c1cccc(-c2c(O)c3cc(C#N)c(Cl)cc3[nH]c2=O)c1`, the Potency in experiment [1] is 35.5 µM (active). Besides, the Potency entry in experiment [3] is “inactive”.
On to `CCCc1nc2c(C)cc(-c3nc4ccccc4n3C)cc2n1Cc1ccc(-c2ccccc2C(=O)O)cc1`, for which the Potency in experiment [1] is 8.71 µM (active). Moreover, in experiment [3], the Potency entry is “inactive”.
On to `CNCc1ccc(-c2[nH]c3cc(F)cc4c3c2CCNC4=O)cc1`, for which, in experiment [5], the Potency result was “inactive”. For the same compound, the Potency in experiment [1] is 6.01 µM (active); in experiment [3] it was 16.3 µM (active) and 11.8 µM (active); in experiment [6], 7.28 µM (active) and 7.42 µM (active).
On to `O=c1[nH]c(-c2ccc(C(F)(F)F)cc2)nc2c1CSCC2`, for which the Potency entry in experiment [4], in experiment [3] and in experiment [6] was “inactive” each time. Also, the Potency in experiment [1] is 19 µM (active).
`Nc1ccc(S(=O)(=O)Nc2ccnn2-c2ccccc2)cc1`: the Potency result in experiment [4] and in experiment [3] was “inactive” in each case.
`Nc1ncnc2nc(-c3ccc(N4CCOCC4)nc3)cc(-c3cccc(Br)c3)c12`: in experiment [2], the Potency was 0.515 µM (active).
For the compound `CCOC(=O)N1CCC(=C2c3ccc(Cl)cc3CCc3cccnc32)CC1`, in experiment [7], the Potency entry is “inactive”. In experiment [8], the call was inactive.
